In PubChem BioAssay (NCI):
About 83,000 compounds went through this panel and 20% of them were active in at least one assay; those are over-represented in the sample as a whole.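 The test compound was applied at a single concentration to cells in 96-well plates for 48 hours, and percent growth was recorded.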 A number with no mark means an inactive call. The source made the active and inactive calls. The calls were made as follows: active = growth percent below 10; inactive = the rest.

What was measured:
Experiment in all cases: NCI-60 one-dose screen, 48 h (100 = growth as untreated, 0 = no growth, -100 = all killed)
Details in all cases: 10 µM unless noted
HCT-15 colon = test system: HCT-15 colon
HT29 colon = test system: HT29 colon
SNB-75 CNS = test system: SNB-75 CNS
SNB-19 CNS = test system: SNB-19 CNS
PC-3 prostate = test system: PC-3 prostate
SK-MEL-5 melanoma = test system: SK-MEL-5 melanoma
UACC-62 melanoma = test system: UACC-62 melanoma
LOX IMVI melanoma = test system: LOX IMVI melanoma
SK-MEL-28 melanoma = test system: SK-MEL-28 melanoma

| SMILES | growth (HCT-15 colon) | growth (HT29 colon) | growth (SNB-75 CNS) [%] | growth (SNB-19 CNS) | growth (PC-3 prostate) | growth (SK-MEL-5 melanoma) | growth (UACC-62 melanoma) | growth (LOX IMVI melanoma) | growth (SK-MEL-28 melanoma) |
| --- | --- | --- | --- | --- | --- | --- | --- | --- | --- |
| CCOC(=O)c1cnn2c3ccccc3n(S(=O)(=O)c3ccc(OC)cc3)c12 | 13% | 11.6% | 61.3 | 27.5% | 35.7% | -15% (active) | 25.7% | 18.7% | 57.9% |
| COc1ccc(S(=O)(=O)n2cc(C3OC(c4cc(OC)c(OC)c(OC)c4)=NN3C(C)=O)c3ccccc32)cc1OC (stereo unspecified) | 81.8% | 110% | 86 | 85.7% | 80.3% | 76.4% | 72.8% | 78.4% | 110% |
| COc1cccc(/C=C2\C=C(c3ccccc3)N(Cc3ccccc3)C2=O)c1 | 38% | 82.2% | 51.4 | 79.6% | 33.9% | 34.8% | 38% | 49.2% | 79.9% |
| C=CCc1cc(C)ccc1NC(C(=O)NCC(=O)OC)c1ccccc1 (stereo unspecified) | 91.8% | 98.4% | 88.9 | 105% | 89.1% |  | 95.4% | 103% | 101% |
| COc1ccc(NC(=O)n2nc(/C=C\c3ccc(O)c(OC)c3)cc2/C=C\c2ccc(O)c(OC)c2)cc1 | 13.2% | 31.3% | 32.6 | 38.9% | 28.4% | 9.04% (active) | 25.5% | 27.6% | 34.5% |
| CCOC(=O)c1c(C)oc2ncnc(N3CCN(C(=O)COc4ccc(C(C)(C)C)cc4)CC3)c12 | 79.8% | 90.2% | 93.5 | 85.4% | 59.3% | 34.8% | 42.9% | 75.5% | 85.4% |
| COc1ccc(/C=C/c2c(C(=O)/C=C/c3ccc(C(F)(F)F)cc3)c(C)nc3ccccc23)cc1 | -20.2% (active) | 7.38% (active) | 25.6 | -43.1% (active) | -23.4% (active) | -79.9% (active) | -29% (active) | -91.2% (active) | -50.7% (active) |
| Cc1ccc(-c2nc(N3CCN(C(=O)Nc4ccc(Cl)c(C(F)(F)F)c4)CC3)c3ccccc3n2)cc1 | 70.3% | 75.2% | 66.2 | 86% | 49.6% | 84.3% | 70% | 65.4% | 89.2% |
